Holding throughout (test): yeast three-hybrid, YBZ-1, SC-Leu-His + 0.5 mM 3-AT, 4 days
Common to all, as to details: tags: N-Gal4 AD-HA kept; label: inside an RPR1-promoter hybrid RNA with tandem MS2 sites; ssRNA

Experiment [1] concerns the target PUM1 PUF domain R4-EHD (Homo sapiens, UniProt Q14671 828-1176, N971E;Q975D). The method, boiled down:
(§1)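 Pumilio-1 PUF domain libraries, randomized at the three base-contacting residues of each repeat, were co-expressed with matching RNA elements from a centromeric plasmid in strain YBZ-1, which carries a LexA–MS2 coat fusion and a HIS3 reporter. Transformants grew for four days on SC-Leu (input) or on SC-Leu-His + 0.5 mM 3-AT (selection), and the repeat regions were PCR-amplified and Illumina-sequenced. The interaction score is the log change in variant frequency from input to selection. That logarithm is base 2, with a pseudocount of 1 where a variant was absent.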

The target of experiment [2] is PUM1 PUF domain R4-SMS (Homo sapiens, UniProt Q14671 828-1176, N971S;H972M;Q975S). The gist of the method:
as §1

Experiment [3] concerns the target PUM1 PUF domain R3-RPR (Homo sapiens, UniProt Q14671 828-1176, C935R;R936P;Q939R). The gist of the method:
as §1

Experiment [4] deals with T1, PUM1 PUF domain R6-HWR (Homo sapiens, UniProt Q14671 828-1176, N1043H;Y1044W;Q1047R).
T1 sequence: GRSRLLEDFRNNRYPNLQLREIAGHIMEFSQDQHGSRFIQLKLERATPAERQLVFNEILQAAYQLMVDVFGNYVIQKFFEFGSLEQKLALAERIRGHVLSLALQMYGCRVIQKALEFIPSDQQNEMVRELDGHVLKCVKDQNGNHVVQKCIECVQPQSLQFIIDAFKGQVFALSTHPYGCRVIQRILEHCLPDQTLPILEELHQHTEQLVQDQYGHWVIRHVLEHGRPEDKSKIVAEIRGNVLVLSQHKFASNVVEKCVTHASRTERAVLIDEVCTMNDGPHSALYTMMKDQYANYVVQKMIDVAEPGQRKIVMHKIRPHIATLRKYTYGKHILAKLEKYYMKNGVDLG
The gist of the method:
as §1

For experiment [5], the target named is PUM1 PUF domain R8-KWK (Homo sapiens, UniProt Q14671 828-1176, N1122K;Y1123W;Q1126K). The gist of the method:
as §1

For experiment [6], the target named is PUM1 PUF domain R5-FRI (Homo sapiens, UniProt Q14671 828-1176, C1007F;Q1011I). The gist of the method: as §1
Experiment [7] deals with PUM1 PUF domain R8-NWG (Homo sapiens, UniProt Q14671 828-1176, Y1123W;Q1126G). The method, boiled down: as §1
Experiment [8] concerns the target PUM1 PUF domain R3-VHP (Homo sapiens, UniProt Q14671 828-1176, C935V;R936H;Q939P). The method, boiled down: as §1
In experiment [9] the target is PUM1 PUF domain R2-LWE (Homo sapiens, UniProt Q14671 828-1176, N899L;Y900W;Q903E). The gist of the method:
as §1

The target in experiment [10] is PUM1 PUF domain R3-SRV (Homo sapiens, UniProt Q14671 828-1176, C935S;Q939V). The method, boiled down: as §1
The target of experiment [11] is PUM1 PUF domain R7-KFN (Homo sapiens, UniProt Q14671 828-1176, S1079K;N1080F;E1083N). The gist of the method:
as §1

In experiment [12] the target is PUM1 PUF domain R7-QCR (Homo sapiens, UniProt Q14671 828-1176, S1079Q;N1080C;E1083R). The gist of the method: as §1
The target in experiment [13] is PUM1 PUF domain R7-RHP (Homo sapiens, UniProt Q14671 828-1176, S1079R;N1080H;E1083P). The method, boiled down:
as §1

The target in experiment [14] is PUM1 PUF domain R7-EPS (Homo sapiens, UniProt Q14671 828-1176, S1079E;N1080P;E1083S). The gist of the method:
as §1

The target of experiment [15] is PUM1 PUF domain R7-TVR (Homo sapiens, UniProt Q14671 828-1176, S1079T;N1080V;E1083R). The method, boiled down:
as §1

Experiment [16] has as its target PUM1 PUF domain R4-HNV (Homo sapiens, UniProt Q14671 828-1176, N971H;H972N;Q975V). The gist of the method: as §1
The target of experiment [17] is PUM1 PUF domain R4-TPQ (Homo sapiens, UniProt Q14671 828-1176, N971T;H972P). The method, boiled down: as §1
Experiment [18] concerns the target T2, PUM1 PUF domain R6-AYE (Homo sapiens, UniProt Q14671 828-1176, N1043A;Q1047E).
T2 sequence: T1 sequence with H216A, W217Y, R220E
The method, boiled down: as §1

The target in experiment [19] is PUM1 PUF domain R8-RYM (Homo sapiens, UniProt Q14671 828-1176, N1122R;Q1126M). The method, boiled down:
as §1

Experiment [20] deals with T3, PUM1 PUF domain R6-FWI (Homo sapiens, UniProt Q14671 828-1176, N1043F;Y1044W;Q1047I).
T3 sequence: T1 sequence with H216F, R220I
The method, boiled down: as §1

Positions count from the first letter of the chain named.

PUM1 PUF domain R4-HNV, sequence (Q14671 828-1176 N971H/H972N/Q975V): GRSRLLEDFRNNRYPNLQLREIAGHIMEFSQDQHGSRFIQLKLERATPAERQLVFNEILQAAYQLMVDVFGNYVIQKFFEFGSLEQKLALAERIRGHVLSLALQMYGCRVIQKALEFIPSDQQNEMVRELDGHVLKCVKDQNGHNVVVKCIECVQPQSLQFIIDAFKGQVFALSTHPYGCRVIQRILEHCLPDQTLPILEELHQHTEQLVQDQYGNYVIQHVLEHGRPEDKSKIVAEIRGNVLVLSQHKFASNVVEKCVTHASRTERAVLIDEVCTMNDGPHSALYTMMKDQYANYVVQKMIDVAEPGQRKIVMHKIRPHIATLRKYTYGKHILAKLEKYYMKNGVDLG

In the case of “GGCUAGAACUAGUGGAUCCCCCGGCGCCCGGCGGCUCGAGCCCGGGUAAGUGUAAAUAGUCUGCAUGCCGCCGGGCGCCAUGCCUGCAGGUCGACUCUAGAAAACAUG”, the binding signal in [1] is 3.48 log2 enrichment (interaction score); in [2], 2.84 log2 enrichment (interaction score); in experiment [3], 1.87 log2 enrichment (interaction score); in [4], 7.48 log2 enrichment (interaction score); in experiment [5], 5.56 log2 enrichment (interaction score); in [6], 1.55 log2 enrichment (interaction score). The binding signal in [7] is 3.93 log2 enrichment (interaction score); in experiment [8], 3.02 log2 enrichment (interaction score); in [9], 4.67 log2 enrichment (interaction score); in experiment [10] it was 3.25 log2 enrichment (interaction score).
As for “GGCUAGAACUAGUGGAUCCCCCGGCGCCCGGCGGCUCGAGCCCGGGUAAGUGUAAGUAGUCUGCAUGCCGCCGGGCGCCAUGCCUGCAGGUCGACUCUAGAAAACAUG”, in [10], the binding signal is 1.79 log2 enrichment (interaction score).
With “GGCUAGAACUAGUGGAUCCCCCGGCGCCCGGCGGCUCGAGCCCGGGUAAGUGUAAUUAGUCUGCAUGCCGCCGGGCGCCAUGCCUGCAGGUCGACUCUAGAAAACAUG”, the binding signal is 5.3 log2 enrichment (interaction score) in experiment [3] and 2.15 log2 enrichment (interaction score) in [10].
Regarding “GGCUAGAACUAGUGGAUCCCCCGGCGCCCGGCGGCUCGAGCCCGGGUAAGUGUAAAAAGUCUGCAUGCCGCCGGGCGCCAUGCCUGCAGGUCGACUCUAGAAAACAUG”, the binding signal in experiment [9] was 7.67 log2 enrichment (interaction score).
“GGCUAGAACUAGUGGAUCCCCCGGCGCCCGGCGGCUCGAGCCCGGGUAAGUCUAAAUAGUCUGCAUGCCGCCGGGCGCCAUGCCUGCAGGUCGACUCUAGAAAACAUG”: the binding signal in experiment [11] is 3.14 log2 enrichment (interaction score); in experiment [12] it was 3.59 log2 enrichment (interaction score); in [13], 4.29 log2 enrichment (interaction score); in experiment [14], 1.4 log2 enrichment (interaction score).
Take “GGCUAGAACUAGUGGAUCCCCCGGCGCCCGGCGGCUCGAGCCCGGGUAAGUUUAAAUAGUCUGCAUGCCGCCGGGCGCCAUGCCUGCAGGUCGACUCUAGAAAACAUG”: the binding signal in experiment [14] is 5.7 log2 enrichment (interaction score); in experiment [15], 4.91 log2 enrichment (interaction score).
As to “GGCUAGAACUAGUGGAUCCCCCGGCGCCCGGCGGCUCGAGCCCGGGUAAGUGUACAUAGUCUGCAUGCCGCCGGGCGCCAUGCCUGCAGGUCGACUCUAGAAAACAUG”, the results for the binding signal in experiment [16] and in [17] were 2.63 log2 enrichment (interaction score) and 3.39 log2 enrichment (interaction score), respectively.
Turning to “GGCUAGAACUAGUGGAUCCCCCGGCGCCCGGCGGCUCGAGCCCGGGUAAGUGUCAAUAGUCUGCAUGCCGCCGGGCGCCAUGCCUGCAGGUCGACUCUAGAAAACAUG”, the binding signal in [6] is 2.41 log2 enrichment (interaction score).
Take “GGCUAGAACUAGUGGAUCCCCCGGCGCCCGGCGGCUCGAGCCCGGGUAAGUGUAAAGAGUCUGCAUGCCGCCGGGCGCCAUGCCUGCAGGUCGACUCUAGAAAACAUG”: the binding signal in experiment [9] was 6.63 log2 enrichment (interaction score).
Regarding “GGCUAGAACUAGUGGAUCCCCCGGCGCCCGGCGGCUCGAGCCCGGGUAAGUGUUAAUAGUCUGCAUGCCGCCGGGCGCCAUGCCUGCAGGUCGACUCUAGAAAACAUG”, the binding signal in experiment [6] is 1.47 log2 enrichment (interaction score).
“GGCUAGAACUAGUGGAUCCCCCGGCGCCCGGCGGCUCGAGCCCGGGUAAGUGGAAAUAGUCUGCAUGCCGCCGGGCGCCAUGCCUGCAGGUCGACUCUAGAAAACAUG”: the binding signal in experiment [18] is 3.94 log2 enrichment (interaction score).
On to “GGCUAGAACUAGUGGAUCCCCCGGCGCCCGGCGGCUCGAGCCCGGGUAAGUGUAGAUAGUCUGCAUGCCGCCGGGCGCCAUGCCUGCAGGUCGACUCUAGAAAACAUG”, for which the binding signal in experiment [17] was 1.66 log2 enrichment (interaction score).
Consider “GGCUAGAACUAGUGGAUCCCCCGGCGCCCGGCGGCUCGAGCCCGGGUAAGCGUAAAUAGUCUGCAUGCCGCCGGGCGCCAUGCCUGCAGGUCGACUCUAGAAAACAUG”, for which the binding signal was 6.96 log2 enrichment (interaction score) in [5] and 4.93 log2 enrichment (interaction score) in experiment [19].
As for “GGCUAGAACUAGUGGAUCCCCCGGCGCCCGGCGGCUCGAGCCCGGGUAAGUGAAAAUAGUCUGCAUGCCGCCGGGCGCCAUGCCUGCAGGUCGACUCUAGAAAACAUG”, the figures for the binding signal in [4], in [20] and in experiment [18] were 1.35 log2 enrichment (interaction score), 3.65 log2 enrichment (interaction score) and 6.06 log2 enrichment (interaction score), respectively.
With “GGCUAGAACUAGUGGAUCCCCCGGCGCCCGGCGGCUCGAGCCCGGGUAAGUGUAUAUAGUCUGCAUGCCGCCGGGCGCCAUGCCUGCAGGUCGACUCUAGAAAACAUG”, the binding signal in [1] was 6.81 log2 enrichment (interaction score); in [2], 1.55 log2 enrichment (interaction score); in [17], 4.97 log2 enrichment (interaction score).

(Values after publication PMC8384837, “Expanding the binding specificity for RNA recognition by a PUF domain”.)
